The nature of test [1]: Cell Viability - Hek293 (AID 427;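 active = compounds whose dose-response curve shows a full or clear partial loss of cell viability, called from curve shape rather than a numeric limit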;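 also: potency is read from the fitted curve at half-maximal effect; cells exposed to compound for 40 hours at 37 °C before reading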). Conditions: qHTS. A digest of the protocol:
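Luminescent ATP read-out (CellTiter-Glo, 20 min RT) after 40 hr compound exposure at 37 °C in complete medium. Signal normalized to DMSO (basal) and 100 uM tamoxifen (100% inhibition); concentration-response fitted with the standard Hill equation to give AC50.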
A general note: qHTS replaces the single test concentration by a dilution series.

Test [2] in a line: Cell Viability - N2a (AID 540). Also: nearly all actives have a fitted effect of over 45% in size. Also: potency is read from the fitted curve at half-maximal effect.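 As to activity change, negative = cytotoxicity: plate controls were DMSO alone for no effect and tamoxifen control for full effect.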 Conditions: N2a mouse neuroblastoma cell viability; activity change, negative = cytotoxicity: at 92.2 µM (top of the series). A digest of the protocol:
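Cytotoxicity was scored as loss of cellular ATP in N2a cells, a mouse neuroblastoma line. Compounds are applied in a qHTS concentration series for 40 hr at 37 °C.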

A short description of test [3]: Cell Viability - H-4-II-E (AID 543).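 Also: cells exposed to compound for 40 hours; nearly all actives have a fitted effect of over 35% in size.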 Also: potency is read from the fitted curve at half-maximal effect. A digest of the protocol: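 Cells seeded at 1500 per well and rested 5 hr; compounds added; 40 hr incubation at 37 °C; CellTiter-Glo added, 20 min at room temperature; luminescence read. Hill-equation fits gave AC50.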
A short description of test [4]: Cell Viability - SH-SY5Y (AID 544).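 Also: cells exposed to compound for 40 hours; nearly all actives have a fitted effect of over 55% in size.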 Also: potency is read from the fitted curve at half-maximal effect.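 As to viability change, negative = cytotoxic: 0% = DMSO alone and -100% = 100 µM tamoxifen.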 The note with it: SH-SY5Y neuroblastoma cell viability; viability change, negative = cytotoxic: at 92.2 µM (top of the series). A digest of the protocol: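 Cells were plated at 1500 per well and allowed 5 hr at 37 °C. Compounds were added across a concentration range and incubated 40 hr at 37 °C. CellTiter-Glo was added for 20 min at room temperature before luminescence reading.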

Test [5] in a line: Cell Viability - Renal Proximal Tubule (AID 545).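 Also: cells exposed to compound for 40 hours; nearly all actives have a fitted effect of over 40% in size.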 Also: potency is read from the fitted curve at half-maximal effect.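 As to activity change, negative = cytotoxicity: 0% = DMSO only and -100% = 100 µM tamoxifen.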 The note with it: renal proximal tubule cells viability, primary cells of rat origin; activity change, negative = cytotoxicity: at 91.7 µM (top of the series). A digest of the protocol:
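Rat kidney proximal tubule cells, freshly isolated; 1000 cells/well, 5 hr settle, compound 40 hr 37 °C. CellTiter-Glo 20 min RT, luminescence read. AC50 by standard Hill fit.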

The nature of test [6]: MultiTox-Fluor Cytotoxicity Assay - LYMP1-002 - Dead Cells (AID 960). Also: nearly all actives have a fitted effect of over 60% in size. Also: potency is read from the fitted curve at half-maximal effect. A digest of the protocol: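 Cells were plated, rested 5 hr, then treated with compound dilution series for 16 hr at 37 C. After adding substrate reagent and 60 min at room temperature, dead-cell protease fluorescence gave concentration-response curves fitted by the Hill equation.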
Test [7] in a line: Cell Viability - LYMP2-004 (AID 966). Also: nearly all actives have a fitted effect of over 65% in size. Also: potency is read from the fitted curve at half-maximal effect.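 As to activity change, negative = cytotoxicity: plate controls were DMSO only for no effect and tetraoctylammonium bromide control for full effect.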 A digest of the protocol: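 qHTS cytotoxicity: human lymphoblastoid line, 24 hr compound treatment, 37 C, complete medium. Viability read as cellular ATP via luciferase luminescence; tetraoctylammonium bromide served as positive control.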
The nature of test [8]: Cell Viability - LYMP2-005 (AID 967). Also: potency is read from the fitted curve at half-maximal effect. A digest of the protocol:
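Steps: seed 2500 LYMP2-005 cells/well, incubate 5 h at 37 C, add compound, incubate 24 h at 37 C, add CellTiter-Glo, wait 30 min at RT, read luminescence. Concentration-response data fitted to Hill equation for AC50.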

Test [9] in a line: Cell Viability - LYMP2-009 (AID 968). Also: nearly all actives have a fitted effect of over 55% in size. Also: potency is read from the fitted curve at half-maximal effect.
Test [10] can be described thus: Cell Viability - LYMP2-015 (AID 971). Also: nearly all actives have a fitted effect of over 55% in size. Also: potency is read from the fitted curve at half-maximal effect. A digest of the protocol: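 Cells are seeded at 2500 per well and incubated 5 hr at 37 C. Compounds are added across a concentration series for 24 hr at 37 C. CellTiter-Glo is added, and luminescence is read after 30 min at room temperature.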
Test [11] in a line: Cell Viability - LYMP2-017 (AID 972).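 Also: cells exposed to compound for 24 hours at 37 °C; nearly all actives have a fitted effect of over 55% in size.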 Also: potency is read from the fitted curve at half-maximal effect. As to activity change, negative = cytotoxicity: % is scaled to controls: 0 for no effect and ±100 for the full control effect. A digest of the protocol: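 Cytotoxicity is scored as a concentration-dependent drop in cellular ATP in a human lymphoblastoid line after 24 hr treatment at 37 C. Values are AC50s from Hill-equation modelling.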
Test [12] is described as follows: Cell Viability - LYMP2-006 (AID 978).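 Also: cells exposed to compound for 24 hours; nearly all actives have a fitted effect of over 60% in size.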 Also: potency is read from the fitted curve at half-maximal effect. As to activity change, negative = cytotoxicity: % is scaled to controls: 0 for no effect and ±100 for the full control effect. A digest of the protocol: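 qHTS, 1536-well; 2500 cells/well, 5 hr 37 C; cpd 24 hr 37 C; CellTiter-Glo 30 min RT; luminescence. Tetraoctylammonium bromide pos. ctrl. AC50 via Hill eqn.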
Test [13] in a line: Cell Viability - LYMP2-010 (AID 981). Also: potency is read from the fitted curve at half-maximal effect. A digest of the protocol: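 Steps: seed 2500 LYMP2-010 cells per well; incubate 5 hr at 37 C; add compound; incubate 24 hr at 37 C; add CellTiter-Glo, wait 30 min at room temperature; read luminescence. Concentration-response fitted to Hill equation for AC50.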
The nature of test [14]: qHTS assay for small molecule agonists of retinoid X receptor alpha signaling (AID 588544; calls by dose curve). The note with it: HEK293T RXRa-UAS-bla, beta-lactamase reporter, 18 h; 530 nm emission.
Test [15] addresses Retinoic acid receptor RXR-alpha (Homo sapiens) (UniProt P19793). Described as above.
The target of test [16] is Thyroid hormone receptor beta (Homo sapiens) (UniProt P10828). In words: qHTS assay for small molecule agonists of thyroid hormone receptor beta signaling (AID 588545; calls by dose curve;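 also: 0% = DMSO only and 100% = 10 nM T3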). A digest of the protocol:
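Beta-lactamase reporter activity under TR response element control is measured in HEK 293 cells after 18 hrs compound exposure. Signal is ratiometric CCF4 fluorescence, 460/530 nm.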

The nature of test [17]: qHTS assay for small molecule disruptors of the mitochondrial membrane potential - 1 hr assay (AID 651754; calls by dose curve; also: % is scaled to controls: 0 for no effect and ±100 for the full control effect; nearly all actives have a fitted effect of over 35% in size). A digest of the protocol: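 Loss of mitochondrial potential shifts the cationic dye from red mitochondrial aggregates to green cytoplasmic monomers. Cells (HepG2) are treated with compound for 1 hr before a 30 min dye incubation at 37C.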
A short description of test [18]: qHTS assay for small molecule disruptors of the mitochondrial membrane potential - 5 hr assay (AID 651755; calls by dose curve; also: % is scaled to controls: 0 for no effect and ±100 for the full control effect; nearly all actives have a fitted effect of over 40% in size). A digest of the protocol:
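Membrane-potential dye readout: red aggregate (540 ex/590 em) versus green monomer (490 ex/535 em) fluorescence after 30 min dye loading, following 5 hr compound exposure at 37C of overnight-plated HepG2 cells.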

Test [19] in a line: qHTS assay for small molecule agonists of the antioxidant response element (ARE) signaling pathway measured by Nrf2-dependant transcriptional activity (AID 720636; active = well fitted curve in the direction sought with a large enough effect in the repeat runs; an effect the other way counts as inactive or inconclusive; also: potency is read from the fitted curve at half-maximal effect). A digest of the protocol: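 Quantitative HTS format in HepG2 cells stably expressing an ARE-luciferase reporter; 16 hr compound treatment at 37 C, luciferase signal detected with ONE-Glo.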
Test [20] addresses Nuclear receptor subfamily 1 group I member 2 (Rattus norvegicus) (UniProt Q9R1A7). In words: qHTS assay for small molecule activators of the rat pregnane X receptor (rPXR) signaling pathway (AID 651751; call rule not given here; also: 0% is about no effect). Conditions: rPXR reporter cells, luciferase (One-Glo), 24 h.

Records with an inconclusive call do not appear. Activity calls are given as the source filed them. Unless noted, calls follow the shape of the dose curve; as a rule, active = well fitted curve in the direction sought with a large enough effect; inconclusive = small, poorly fitted or top-dose-only effect, or another doubt; inactive = no such curve, though single readings can be large; an effect the other way counts as inactive or inconclusive.

Chain of Nuclear receptor subfamily 1 group I member 2 (Rattus norvegicus) (Q9R1A7 whole entry, looked up): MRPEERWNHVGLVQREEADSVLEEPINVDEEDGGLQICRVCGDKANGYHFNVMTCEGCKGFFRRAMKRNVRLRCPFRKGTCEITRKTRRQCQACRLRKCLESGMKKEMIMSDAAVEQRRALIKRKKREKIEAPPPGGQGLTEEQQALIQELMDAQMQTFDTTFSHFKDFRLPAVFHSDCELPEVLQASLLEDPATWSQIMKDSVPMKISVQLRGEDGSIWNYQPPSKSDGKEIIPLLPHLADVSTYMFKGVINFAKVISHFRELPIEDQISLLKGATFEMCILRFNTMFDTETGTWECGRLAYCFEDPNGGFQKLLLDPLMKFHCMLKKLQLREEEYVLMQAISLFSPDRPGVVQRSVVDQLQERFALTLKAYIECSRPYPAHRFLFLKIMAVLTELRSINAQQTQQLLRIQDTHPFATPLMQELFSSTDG
Chain of Retinoic acid receptor RXR-alpha (Homo sapiens) (P19793 whole entry, looked up): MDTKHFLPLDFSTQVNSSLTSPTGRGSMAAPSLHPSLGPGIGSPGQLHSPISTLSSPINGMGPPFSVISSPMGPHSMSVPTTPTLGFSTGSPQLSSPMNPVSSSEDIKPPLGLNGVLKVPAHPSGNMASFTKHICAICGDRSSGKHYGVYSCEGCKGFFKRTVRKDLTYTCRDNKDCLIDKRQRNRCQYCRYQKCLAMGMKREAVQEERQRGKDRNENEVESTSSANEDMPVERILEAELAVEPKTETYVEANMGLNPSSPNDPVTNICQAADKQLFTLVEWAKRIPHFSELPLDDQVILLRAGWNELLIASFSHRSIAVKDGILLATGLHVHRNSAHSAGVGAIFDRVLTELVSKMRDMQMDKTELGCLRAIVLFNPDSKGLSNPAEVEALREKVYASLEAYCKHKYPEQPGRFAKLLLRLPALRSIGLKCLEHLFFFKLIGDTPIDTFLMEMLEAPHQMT
Chain of Thyroid hormone receptor beta (Homo sapiens) (P10828 whole entry, looked up): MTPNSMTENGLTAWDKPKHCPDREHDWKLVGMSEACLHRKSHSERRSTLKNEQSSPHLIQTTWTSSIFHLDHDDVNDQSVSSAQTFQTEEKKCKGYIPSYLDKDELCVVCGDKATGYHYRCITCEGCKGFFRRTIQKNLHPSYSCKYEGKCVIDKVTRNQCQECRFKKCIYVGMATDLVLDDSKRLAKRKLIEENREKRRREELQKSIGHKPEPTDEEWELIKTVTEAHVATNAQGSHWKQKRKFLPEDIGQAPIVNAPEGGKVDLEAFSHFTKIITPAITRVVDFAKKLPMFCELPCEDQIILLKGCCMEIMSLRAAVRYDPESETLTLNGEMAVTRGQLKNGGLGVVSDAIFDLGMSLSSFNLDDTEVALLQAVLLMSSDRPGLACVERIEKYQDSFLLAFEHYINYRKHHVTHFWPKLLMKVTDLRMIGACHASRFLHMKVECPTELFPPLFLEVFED

For `C=CC(=O)CC`, in [1], the Potency was > 92 µM (inactive). Also, the activity change, negative = cytotoxicity in [2] was 4.36% (inactive). Moreover, the Potency entry in [3], in test [4], in [5], in [6], in [7] and in test [8] was “inactive” in each case. In addition, the Potency entry in test [9], in test [10], in test [11], in test [12], in [13] and in [15] was “inactive” in each case. Further, the Potency entry in test [16], in [17], in test [18] and in test [19] was “inactive” each time. Besides, the max response in test [14] was -11.5%; in [20], 9.91% (inactive).
Regarding `O=C1c2ccccc2C(=O)C1(O)O`, in test [2], the activity change, negative = cytotoxicity is -94.6% (active). Besides, the Potency in test [5] was 1.58 µM (active); in test [7], 50.1 µM (active). Moreover, the Potency result in [6], in test [9], in test [11], in test [12], in [15] and in test [16] was “inactive” each time. The Potency entry in [18] and in test [19] was “inactive” each time. Moreover, the max response in test [14] was 5.07%; in test [20] it was 1% (inactive).
Turning to `Cc1ccccc1OCC1CO1` (stereo not drawn), the Potency in test [1] was > 92 µM (inactive). The activity change, negative = cytotoxicity in [2] is -6.29% (inactive). The Potency entry in test [3], in [4], in test [5], in [6], in [7] and in test [8] was “inactive” in each case. The Potency result in [9], in [10], in test [11], in test [12], in [13] and in [15] was “inactive” in each case. In addition, the Potency entry in test [17], in [18] and in test [19] was “inactive” each time. The max response in [14] is 14.4%; in test [20] it was 0.751% (inactive).
Consider `CC1=C(/C=C/C(C)=C/C=C/C(C)=C/C=O)C(C)(C)CCC1`, for which the Potency was 53.9 µM (active) in test [1]; 31.6 µM (active) in test [2]; 25.1 µM (active) in test [3]; 25.1 µM (active) in [4]; 15.8 µM (active) in test [5]; 31.6 µM (active) in [6]. In addition, the Potency in test [7] was 39.8 µM (active); in test [8], 39.8 µM (active); in [9] it was 39.8 µM (active); in test [10], 39.8 µM (active); in test [11], 39.8 µM (active); in [12], 63.1 µM (active). Also, the Potency in [13] is 31.6 µM (active). Moreover, the Potency entry in test [16], in [17] and in [18] was “inactive” throughout.
Turning to `CC/C=C/C/C=C/C/C=C/CCCCCCCC(=O)OCC`, the Potency was > 92 µM (inactive) in test [1]; 31.6 µM (active) in [7]; 31.6 µM (active) in [8]; 39.8 µM (active) in test [9]; 39.8 µM (active) in test [10]; 31.6 µM (active) in test [11]. For the same compound, the values for the Potency in [12], in test [13] and in [19] were 50.1 µM (active), 25.1 µM (active) and 66.8 µM (active), respectively. Moreover, the activity change, negative = cytotoxicity in [2] is -12.6% (inactive). Further, the Potency result in test [3], in test [5], in test [16], in [17] and in test [18] was “inactive” each time. Further, in test [20], the max response was 2.44% (inactive).
As to `O=C(O)/C=C/c1ccc(/C=C/C(=O)O)cc1`, the Potency in test [1] is > 92 µM (inactive). The activity change, negative = cytotoxicity in test [2] was -20.9% (inactive). Moreover, the Potency result in test [3], in test [4], in [5], in test [6], in [7] and in [8] was “inactive” each time. In addition, the Potency entry in test [9], in test [10], in test [11], in test [12], in test [13] and in test [15] was “inactive” throughout. The Potency entry in [17], in test [18] and in [19] was “inactive” each time. Also, the max response in test [14] is 9.62%; in [20] it was 0.0892% (inactive).

(Values after PubChem BioAssay (NCATS).)
